Assay results as given in PubChem BioAssay AID1159580 (chemical genetic matrix, 2015).
“And” between values parts separate entries of the source, which are not always exact repeats. Identical values can stand only once. About 2,000 (36%) of roughly 5,500 compounds were called active. Not shown: some 18% with an inconclusive outcome. No stated cut-off is given here; in the data, active means normalized growth mostly below about 0.91 (no sharp cut-off); inconclusive means no clear call, values can overlap the other calls; inactive means mostly above about 0.92. The list shows a part of the results.

Test: chemical genetic growth profiling, strain panel (AID 1159580);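 further: tested at 20 µM; growth read once vehicle control cultures reached saturation at 30 °C; 1 = growth at the plate median or of vehicle wells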
Conditions: S. cerevisiae deletion strains, growth OD

Measured: normalized growth

C=C1C2CC[C@@]3(C)[C@H](c4ccoc4)OC(=O)C[C@]13O[C@H]1CC(O)C(C)(C)C(CC(=O)OC)[C@@]21C (stereo not given in full)
inactive: locus YAL021C, strain ccr4, stronger effect = lower value 0.962 | locus YAL026C, strain drs2, stronger effect = lower value 0.934 | locus YAL030W, strain snc1, stronger effect = lower value 0.949 | locus YBL061C, strain skt5, stronger effect = lower value 0.984 | locus YBR009C, strain hhf1, stronger effect = lower value 0.972 | locus YBR021W, strain FUR4, stronger effect = lower value 0.991 | locus YBR023C, strain chs3, stronger effect = lower value 0.981 | locus YBR171W, strain sec66, stronger effect = lower value 0.98 | locus YBR229C, strain ROT2, stronger effect = lower value 0.995 | locus YBR231C, strain swc5, stronger effect = lower value 0.974 | locus YBR279W, strain paf1, stronger effect = lower value 0.978 | locus YCL011C, strain gbp2, stronger effect = lower value 0.984 | locus YCL016C, strain dcc1, stronger effect = lower value 0.983 | locus YCL029C, strain bik1, stronger effect = lower value 1.01 | locus YCL061C, strain MRC1, stronger effect = lower value 0.989 | locus YCL069W, strain vba3, stronger effect = lower value 0.979 | locus YCR088W, strain abp1, stronger effect = lower value 0.977 | locus YDL005C, strain med2, stronger effect = lower value 0.952 | locus YDL035C, strain GPR1, stronger effect = lower value 0.999 | locus YDL040C, strain nat1, stronger effect = lower value 0.982 | locus YDL074C, strain BRE1, stronger effect = lower value 0.999 | locus YDL101C, strain DUN1, stronger effect = lower value 0.999 | locus YDL185W, strain tfp1, stronger effect = lower value 1.02 | locus YDL192W, strain arf1, stronger effect = lower value 1.01 | locus YDR001C, strain nth1, stronger effect = lower value 0.962 | locus YDR069C, strain doa4, stronger effect = lower value 0.957 | locus YDR101C, strain arx1, stronger effect = lower value 1.01 | locus YDR137W, strain rgp1, stronger effect = lower value 0.938 | locus YDR150W, strain NUM1, stronger effect = lower value 0.98 | locus YDR159W, strain sac3, stronger effect = lower value 0.936 | locus YDR162C, strain NBP2, stronger effect = lower value 1.01 | locus YDR195W, strain ref2 0.937 | locus YDR297W, strain sur2, stronger effect = lower value 0.965 | locus YDR318W, strain mcm21, stronger effect = lower value 1.02 | locus YDR334W, strain swr1, stronger effect = lower value 0.966 | locus YDR335W, strain msn5, stronger effect = lower value 0.967 | locus YDR388W, stronger effect = lower value 1 | locus YDR392W, strain spt3, stronger effect = lower value 0.97 | locus YDR502C, strain sam2, stronger effect = lower value 1 | locus YEL003W, strain gim4, stronger effect = lower value 0.975 | locus YEL037C, strain rad23, stronger effect = lower value 0.976 | locus YEL061C, strain CIN8 (second series), stronger effect = lower value 0.966 | locus YEL061C, strain CIN8, stronger effect = lower value 1.05 | locus YER015W, strain faa2, stronger effect = lower value 0.985 | locus YER016W, strain bim1, stronger effect = lower value 0.967 | locus YER110C, stronger effect = lower value 1.02 | locus YER111C, strain swi4, stronger effect = lower value 0.988 | locus YER155C, strain BEM2 (second series), stronger effect = lower value 0.955 | locus YER155C, strain BEM2, stronger effect = lower value 1 | locus YER167W, strain BCK2, stronger effect = lower value 1 | locus YFR010W, strain ubp6, stronger effect = lower value 0.965 | locus YGL078C, strain dbp3, stronger effect = lower value 1.02 | locus YGL086W, strain mad1, stronger effect = lower value 1.02 | locus YGL167C, strain pmr1, stronger effect = lower value 0.963 | locus YGL173C, strain kem1, stronger effect = lower value 0.961 | locus YGL227W, strain vid30, stronger effect = lower value 0.986 | locus YGL240W, strain doc1, stronger effect = lower value 0.97 | locus YGL248W, strain PDE1, stronger effect = lower value 1.01 | locus YGL253W, strain hxk2, stronger effect = lower value 0.972 | locus YGR135W, strain pre9, stronger effect = lower value 1.01 | locus YGR252W, strain gcn5, stronger effect = lower value 1.02 | locus YHR013C, strain ard1, stronger effect = lower value 0.939 | locus YHR027C, strain rpn1, stronger effect = lower value 0.967 | locus YHR030C, strain SLT2, stronger effect = lower value 1.01 and 0.963 | locus YHR079C, strain IRE1 (second series), stronger effect = lower value 1.01 | locus YHR079C, strain IRE1, stronger effect = lower value 0.973 | locus YHR094C, strain hxt1, stronger effect = lower value 1.01 | locus YHR129C, strain ARP1, stronger effect = lower value 1 | locus YHR142W, strain chs7, stronger effect = lower value 0.986 | locus YHR200W, strain rpn10, stronger effect = lower value 0.993 | locus YIL066C, strain RNR3, stronger effect = lower value 0.997 | locus YIL073C, strain SPO22, stronger effect = lower value 1.06 | locus YIL125W, strain kgd1, stronger effect = lower value 1.01 | locus YIR030C, strain dcg1, stronger effect = lower value 1.01 | locus YJL092W, strain hpr5, stronger effect = lower value 0.975 | locus YJL095W, strain BCK1 (second series), stronger effect = lower value 0.956 | locus YJL095W, strain BCK1, stronger effect = lower value 1.01 and 0.974 | locus YJL115W, strain asf1, stronger effect = lower value 0.937 | locus YJL129C, strain trk1, stronger effect = lower value 0.963 | locus YJL134W, strain LCB3, stronger effect = lower value 1.01 | locus YJL154C, strain vps35, stronger effect = lower value 0.973 | locus YJL164C, strain tpk1, stronger effect = lower value 0.972 | locus YJL166W, strain qcr8, stronger effect = lower value 0.97 | locus YJL168C, strain set2, stronger effect = lower value 1.01 | locus YJL187C, strain SWE1 (second series), stronger effect = lower value 1
